The list is not random: actives were taken first. Their share in the collection is about 21%.
HCV inhibitor: HCV inhibition. actives 3.4% (n = 340,000). AID 651820. Huh7.5.1 HCVcc-Cre infection, luciferase reporter, 44 h. Potency, µM (titrated, usually from 41.8 µM), usual class: inhibitors
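1,000 cells/well; 4 h culture; + compound; + HCVcc-Cre (~0.5 moi); 44 h; luciferase substrate, RT 15 min; read 15 sec.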
Shiga toxin inh: blocks Shiga toxin action in Vero cells; Vero cells, Shiga toxin protein synthesis inhibition reporter; inhibition, % at 38.7 µM; actives 9.2% (n = 290,000); AID 2315; in the data active = inhibition mostly above about 28%, no sharp cut-off; inactive = mostly below about 43%
CHX counter: counter-screen hit for Shiga toxin inhibitors, cycloheximide; cell reporter, cycloheximide protein synthesis inhibition counterscreen; max response, %; actives 12% (n = 300,000); AID 2314; in the data active = max response mostly above about 13%, no sharp cut-off; inactive = mostly below about 14%; also: read at 38.3 µM for the half of the compounds with a filed dose
HCMV inh: inhibitors of human cytomegalovirus | actives 4.5% (n = 410,000) | activity change, negative = inhibition, % at 57.5 µM | AID 1259415 | HFF cells, HCMV-luciferase reporter, 72 h; stronger effect = lower value; in the data active = activity change below about -60%; inconclusive = no clear call, values can overlap the other calls; inactive = above about -39%
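Luciferase read-out from HCMV-luciferase-infected HFFs (MOI 1 PFU/cell) 72 h post infection at 37C; compounds added after 16 h cell attachment; activity normalized between buffer-only basal and Salinomycin (10uM) inhibitor controls.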
Pf growth 48h: P. falciparum growth inhibition at 48 hours (one generation); actives 5.9% (n = 310,000); P. falciparum luciferase growth in erythrocytes, 48 h; Potency, µM (series often up to 28.7 µM), usual class: inhibitors
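Read-out is firefly luciferase luminescence from an integrated reporter in P. falciparum, so falling signal marks reduced parasite growth. Infected erythrocytes were at 2% hematocrit and 0.1% parasitemia (final) in Albumax-supplemented RPMI 1640.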
Pf growth 96h: P. falciparum growth inhibition at 96 hours; P. falciparum luciferase reporter growth, 96 h; Potency, µM (series often up to 28.7 µM), most hits filed as inhibitors; actives 6.9% (n = 320,000)
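P. falciparum expressing integrated firefly luciferase grown in erythrocytes (2% hematocrit, 0.05% parasitemia final) with compounds for 96 hours at 37 C, 5% CO2. Growth inhibition read as loss of luminescence after adding luciferase detection reagent.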
Of the large screens only hits and unclear results are named; the others gave an inactive call; ! = a repeat was not active. Unless noted, calls follow the shape of the dose curve; as a rule, active = well fitted inhibition curve with a large enough effect; inconclusive = small, poorly fitted or top-dose-only effect, or another doubt; inactive = no such curve, though single readings can be large or run the other way.

CC(=O)Nc1ccc(SC[C@H](Cc2ccccc2)N2CCN(CC(C)C)CCC2=O)cc1	Pf growth 48h 7.38µM, Pf growth 96h 4.65µM
Cc1ccccc1C(=NC(=O)c1ccccc1)c1ccccc1	Pf growth 48h 8.28µM, Pf growth 96h 6.57µM
CCOc1cc(/C=N/Nc2cccc(C(=O)O)c2)ccc1OCC(=O)N1CCCCC1	Shiga toxin inh 126, CHX counter 70
S=c1[nH]c2cc3ccccc3cc2[nH]1	Shiga toxin inh 98!, CHX counter 43!, Pf growth 96h inconclusive
COCCn1c(SCC(=O)Nc2ccc(Br)cc2)nc2c([nH]c3ccccc32)c1=O	none (no result: HCV inhibitor, Shiga toxin inh, CHX counter, Pf growth 48h, Pf growth 96h)
CCCN1CCN(CCCNC(=O)c2cc3c(s2)-c2ccccc2OC3)CC1	HCV inhibitor 10µM, Pf growth 48h inconclusive, Pf growth 96h inconclusive
CCC(C(=O)NC1CCCCCC1)n1nc(C)c2c(C)n(-c3ccccc3)nc2c1=O (stereo not drawn)	HCV inhibitor inconclusive, Pf growth 48h inconclusive, Pf growth 96h 10µM
CC(=O)NCC(=O)N(c1c(C)n(C)n(-c2ccccc2)c1=O)C1(C(=O)NC2CCCC2)CCCCC1	Pf growth 96h inconclusive
O=C(Cc1ccccc1)c1ccc2c(c1)OCCO2	HCV inhibitor inconclusive, Shiga toxin inh 87, CHX counter 43
N#Cc1ccsc1NC(=O)CN1C(=O)NC2(CCCCC2)C1=O	none (no result: Shiga toxin inh, CHX counter, Pf growth 48h, Pf growth 96h)
Cc1ccc(NC(=O)Nc2cn(CC(C)C)c(=O)c3ccccc23)cc1N(C)C	none (no result: HCV inhibitor, Shiga toxin inh, CHX counter, Pf growth 48h, Pf growth 96h)
CCN(CC)S(=O)(=O)c1ccc2c(c1)N(CC(=O)Nc1cccc(C)c1C)C(=O)C1CCCN21 (stereo not drawn)	none (no result: HCV inhibitor, Shiga toxin inh, CHX counter, Pf growth 48h, Pf growth 96h)
CCN(CC)C1=CC(=[N+]2CCCC2)CC(C)(C)C1	HCV inhibitor inconclusive, HCMV inh -95, Pf growth 48h 1.3µM, Pf growth 96h 0.37µM
COc1ccccc1S(=O)(=O)Cc1ccc(C(=O)NCc2ccccc2)o1	Pf growth 96h inconclusive
COc1cc(C(=O)N[C@H](C(=O)Nc2nnc(C3CC3)s2)C(C)C)cc(OC)c1OC	Pf growth 48h inconclusive, Pf growth 96h inconclusive
Cc1cccc(NC(=S)Nc2cccc3ccccc23)c1	HCV inhibitor inconclusive, Shiga toxin inh 95, CHX counter 32, Pf growth 48h 10µM, Pf growth 96h inconclusive
Cc1nn(Cc2ccccc2)c(C)c1C(=O)OCC(=O)c1cc(C)n(CC(F)(F)F)c1C	HCV inhibitor 8.9µM, Pf growth 96h inconclusive (no result: Pf growth 48h)
CCCCC(=O)N(C)c1c(CC)nc2c(OCC3CCCCC3)cccn12	HCMV inh -64 (no result: HCV inhibitor, Shiga toxin inh, CHX counter, Pf growth 48h, Pf growth 96h)
Cc1cc(C)c(C(=O)/C=C/c2cccs2)c(=O)[nH]1	HCMV inh -64, Pf growth 96h inconclusive
Cc1ccc(C(c2nnnn2C2CCCCC2)N2CCc3ccccc32)cc1 (stereo not drawn)	HCV inhibitor inconclusive, Pf growth 48h 11.7µM, Pf growth 96h inconclusive
CCOC(=O)C1CCN(C(=O)CCc2c(C)nc3cc(-c4ccc(OC)cc4OC)nn3c2C)CC1	Pf growth 48h 13µM, Pf growth 96h inconclusive
S=c1[nH]cc(-c2ccccc2)n1-c1cccc(Cl)c1	none
COc1cccc(-c2nc(CS(=O)(=O)CC(=O)Nc3cc(F)ccc3F)c(C)o2)c1	HCV inhibitor inconclusive
CC(C)CC(=O)N1CCN(Cc2ccc(Cl)cc2)CC1	Pf growth 96h inconclusive
O=S(=O)(c1ccc2c(c1)OCCO2)C1CCC(O)CC1 (stereo not drawn)	none (no result: HCV inhibitor, Shiga toxin inh, CHX counter, HCMV inh)
O=C(Nc1ccc(Cl)cc1F)c1ccccc1Br	Shiga toxin inh 130, CHX counter 63
COc1ccccc1Nc1ncnc2c1c(C)c(C)n2CCO	HCV inhibitor inconclusive, Shiga toxin inh 61, CHX counter 42
CCOc1ccc(CN(CCC#N)C(=S)NC(=O)c2ccccc2)cc1	Pf growth 48h inconclusive, Pf growth 96h inconclusive
CC1(C)NC(=O)N(CC(O)CN2CCCCC2)C1=O (stereo not drawn)	none (no result: Pf growth 96h)
CC(C)C(c1nnnn1C1CCCCC1)N1CCOCC1 (stereo not drawn)	HCMV inh inconclusive
O=C(NCC(c1ccco1)S(=O)(=O)c1cccs1)c1ccccc1 (stereo not drawn)	none (no result: HCV inhibitor, Shiga toxin inh, CHX counter, Pf growth 48h, Pf growth 96h)
COc1ccc(C(=O)Oc2ccc(/C=N/NC(=O)c3cccnc3)cc2OC)cc1	none (no result: Shiga toxin inh, CHX counter)
Cn1c(-c2ccc(F)cc2)cnc1NCc1ccc(C#N)cc1	none
Cc1cc(C)c(NC(=O)Cn2c(=O)n(CCC(=O)NCc3ccccc3Cl)c(=O)c3sccc32)c(C)c1	none (no result: HCV inhibitor, Shiga toxin inh, CHX counter, Pf growth 48h, Pf growth 96h)
CCc1cccc(NC(=O)c2sc3nc4n(c(=O)c3c2C)CCC4)c1	Shiga toxin inh 73, CHX counter 28, Pf growth 96h inconclusive
CCS(=O)(=O)c1ccccc1C(=O)N(Cc1cccnc1)c1nc2cc(C)c(C)cc2s1	none (no result: HCV inhibitor, Shiga toxin inh, CHX counter, Pf growth 48h, Pf growth 96h)
CCOc1ccc(CCNC(=O)C2CCN(Cc3nc(-c4ccc(OC)c(OC)c4)oc3C)CC2)cc1OCC	none (no result: HCV inhibitor, Shiga toxin inh, CHX counter, Pf growth 48h, Pf growth 96h)
CC1CCCC(NC(=O)c2nn(C)c3c2CS(=O)(=O)c2ccccc2-3)C1C (stereo not drawn)	none
Oc1ccc(/C=N/Nc2cc(N3CCCC3)nc(N3CCCC3)n2)cc1	HCV inhibitor inconclusive, HCMV inh inconclusive, Pf growth 48h inconclusive, Pf growth 96h 2.1µM
CN1C(=O)CC(c2cn(Cc3ccccc3)c3ccccc23)C1=O (stereo not drawn)	Pf growth 48h inconclusive, Pf growth 96h 2.6µM
COc1ccc(-n2ncc(C(=O)Nc3ccc4c(c3)OCO4)c2C2CCN(C(=O)OC(C)(C)C)CC2)cc1	none (no result: HCV inhibitor, Shiga toxin inh, CHX counter, Pf growth 48h, Pf growth 96h)
c1ccc2c(NCCCN3CCOCC3)c3ccccc3nc2c1	HCMV inh -101.6, Pf growth 48h inconclusive, Pf growth 96h inconclusive (no result: HCV inhibitor)
COC(=O)Nc1ccc(S(=O)(=O)N2CCCc3cccc(O)c32)cc1	HCV inhibitor 11µM
COc1cccc(NC(=O)CN(C)CC(=O)NCc2ccc(F)cc2)c1	HCMV inh inconclusive (no result: Shiga toxin inh, CHX counter, Pf growth 48h, Pf growth 96h)
CCN1CCc2c(sc(NC(=O)C3COc4ccccc4O3)c2C(N)=O)C1 (stereo not drawn)	CHX counter 19, HCMV inh -71 (no result: HCV inhibitor)
CCOc1ccc(N=C2NC(=O)S/C2=C\c2ccc(N(C)C)cc2)cc1	HCV inhibitor inconclusive, Shiga toxin inh 59.2, CHX counter 21.6
O=c1oc2ccc(Cl)cc2cc1-c1nc(-c2cccs2)no1	none (no result: HCV inhibitor, Shiga toxin inh, CHX counter, Pf growth 48h, Pf growth 96h)
CCCCn1c(=N)n(CC(=O)c2ccco2)c2ccccc21	HCV inhibitor inconclusive
COc1ccc(O)c(C(=O)c2cnn(S(=O)(=O)c3ccc(C)cc3)c2)c1	HCMV inh -74 (no result: Shiga toxin inh, CHX counter)
COc1ccc(OC)c(S(=O)(=O)NCc2ccccn2)c1	none
Oc1c(C(c2ccccc2)N2CCN(c3cccc(Cl)c3)CC2)sc2nc(-c3ccco3)nn12 (stereo not drawn)	none (no result: HCV inhibitor, Shiga toxin inh, CHX counter, Pf growth 48h, Pf growth 96h)
COc1cccc(N2CCN(C(=O)c3ccccc3SCC(=O)NCc3ccco3)CC2)c1	HCV inhibitor inconclusive, Pf growth 48h inconclusive (no result: Shiga toxin inh, CHX counter)
CC1CCN(c2c(NCC3CCC(C(=O)Nc4ccccn4)CC3)c(=O)c2=O)CC1 (stereo not drawn)	Pf growth 96h inconclusive
COc1cc2[nH]c(=S)n(Cc3ccccc3)c(=O)c2cc1OC	HCV inhibitor inconclusive, Pf growth 48h inconclusive
Clc1ccc(OCc2nnc3n2CCCCC3)c(Cl)c1	Shiga toxin inh 56, CHX counter 28
O=C(Nc1ccc2c(c1)OCCO2)c1c(F)c(F)c(F)c(F)c1F	CHX counter 17
CCNC(=S)Nc1ccc(-c2nc3ccccc3[nH]2)cc1	Shiga toxin inh 102.9, CHX counter 40.3, Pf growth 96h inconclusive
COC(C[C@H]1O[C@H]1[C@@H](O)[C@@H](C)OCc1ccccc1)OC	none
